The list is not random: actives were taken first. Their share in the collection is about 3.4%.
Sm TGR inh: qHTS Assay for the Inhibitors of Schistosoma Mansoni Peroxiredoxins; Schistosoma mansoni thioredoxin glutathione reductase (TGR), Q962Y6; purified TGR, DTNB reduction, TNB absorbance 405 nm; Potency, µM (top dose mostly 114 µM), for the others: top-dose activity change, negative = inhibition, usual class: inhibitors; 360,000 compounds, 3% hits; AID 485364, 2010; note: nearly all actives have a fitted effect of over 60% in size
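Kinetic colorimetric format: TGR-catalysed, NADPH-driven DTNB reduction monitored via TNB absorbance. Enzyme dispensed at 20 nM; compound exposure 15 min at room temperature before reaction start.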
AmpC inh detg: qHTS Inhibitors of AmpC Beta-Lactamase (assay with detergent) | Potency, µM (highest dose often 114 µM), without a hit: at the highest dose activity change, negative = inhibition, most hits filed as inhibitors | AID 485294, 2010 | AmpC hydrolysis of nitrocefin, absorbance 480 nm, 0.01% Triton | 370,000 compounds, 0.041% hits | P00811;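 note: 0% = no-compound wells and -100% = no-enzyme wells; nearly all actives have a fitted effect of over 25% in size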
Target sequence (P00811 whole entry, looked up): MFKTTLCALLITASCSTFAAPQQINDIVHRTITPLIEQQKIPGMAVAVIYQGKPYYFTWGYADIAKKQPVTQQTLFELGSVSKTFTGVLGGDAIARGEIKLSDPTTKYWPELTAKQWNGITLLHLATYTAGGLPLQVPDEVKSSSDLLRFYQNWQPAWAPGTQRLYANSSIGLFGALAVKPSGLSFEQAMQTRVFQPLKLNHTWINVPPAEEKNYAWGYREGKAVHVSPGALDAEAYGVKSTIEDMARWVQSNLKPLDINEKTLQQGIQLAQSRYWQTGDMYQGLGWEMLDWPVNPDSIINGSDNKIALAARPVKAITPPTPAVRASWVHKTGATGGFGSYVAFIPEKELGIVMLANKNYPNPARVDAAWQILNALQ
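20 mM phosphate pH 7.0 + 0.01% (detergent screen) or 0.0001% Triton X-100; 5.3 nM AmpC reagent; cpd preinc 15 min RT; nitrocefin (800 uM stock) to start; A480 q20 s × 4 min; Activity was normalised to no-enzyme and no-compound control wells.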
RE007 growth inh: qHTS Assay for Inhibitors of the HIV-1 protein Vpr; S. pombe RE007 Vpr strain, BacTiter-Glo ATP luminescence, 24 h; Potency, µM (highest dose often 92.2 µM), for inactives: at the top dose activity change, negative = less growth, actives largely listed as inhibitors; 360,000 compounds, 0.21% hits; active = well fitted falling curve with a large enough effect; inconclusive = small, poorly fitted or top-dose-only effect; inactive = no such curve, though single readings can be large or run the other way; note: nearly all actives have a fitted effect of over 50% in size
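Fission yeast RE007 carrying one integrated HIV-1 vpr copy, seeded at OD 0.01 in PMG+AL medium with 23 nL pinned compound. Grown 24 h at 30 degrees; viability read by BacTiter-Glo luminescence after 5 min.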
AmpC inh no detg: qHTS Inhibitors of AmpC Beta-Lactamase (assay without detergent). P00811. AmpC nitrocefin hydrolysis, absorbance 480 nm, 0.0001% Triton. Potency, µM (top dose mostly 57.1 µM), without a hit: at the highest dose activity change, negative = inhibition, usual class: inhibitors. 330,000 compounds, 0.52% hits. AID 485341, 2010;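 note: plate controls were no compound for no effect and no enzyme for full effect; nearly all actives have a fitted effect of over 20% in size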
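AmpC (5.3 nM in the dispensed reagent) in 20 mM phosphate pH 7.0 with 0.01% (detergent screen) or 0.0001% Triton X-100 was preincubated with compounds for 15 min at room temperature. Nitrocefin was then added from an 800 uM solution, and hydrolysis was followed at 480 nm.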
Giardia FBPA inh: qHTS Assay for Inhibitors of Fructose-1,6-bisphosphate Aldolase from Giardia Lamblia; A8B2U2; Potency, µM (titrated, usually from 59.6 µM), for the others: top-dose activity, negative = inhibition, hits mostly inhibitors; 290,000 compounds, 0.71% hits; purified Giardia FBPA; note: nearly all actives have a fitted effect of over 55% in size
Target sequence (A8B2U2 whole entry, looked up): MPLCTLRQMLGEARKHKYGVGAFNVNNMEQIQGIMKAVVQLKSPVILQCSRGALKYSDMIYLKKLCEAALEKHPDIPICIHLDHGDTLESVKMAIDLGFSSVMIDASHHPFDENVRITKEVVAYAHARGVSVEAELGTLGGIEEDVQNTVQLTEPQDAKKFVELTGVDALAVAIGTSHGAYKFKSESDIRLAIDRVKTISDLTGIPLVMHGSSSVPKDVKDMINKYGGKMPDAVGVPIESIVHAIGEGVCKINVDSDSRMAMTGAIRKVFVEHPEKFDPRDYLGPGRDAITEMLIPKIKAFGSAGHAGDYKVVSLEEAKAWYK
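Giardia FBPA (40 nM reagent) was preincubated 10 min at RT with compound (up to 57.5 uM final), then substrate plus GAPDH/TPI/NAD/arsenate coupling system with diaphorase/resazurin was added; resorufin fluorescence (525/598 nm) was read after 20 min.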
Numbers without * were called inactive. Unless noted, calls come from the whole dose curve; as a rule, active = well fitted curve in the direction sought with a large enough effect; inconclusive = small, poorly fitted or top-dose-only effect, or another doubt; inactive = no such curve, though single readings can be large; an effect the other way counts as inactive or inconclusive. Unless noted, % is set by controls: 0 for no effect and ±100 for the full control effect; potency is the fitted concentration of half-maximal effect.

For COc1ccc(C2=NN3C(C2)c2ccccc2OC32C(=O)N(C)c3ccccc32)cc1 (centres undefined) the results were Sm TGR inh 39.8µM*, AmpC inh detg 1.3%, RE007 growth inh inconclusive, AmpC inh no detg -30.2% and Giardia FBPA inh -11.2%.
For C=CCOc1cccc(C2C(C(=O)c3ccco3)=C(O)C(=O)N2Cc2ccco2)c1 (centres undefined) the results were Sm TGR inh 31.6µM*, AmpC inh detg 0.1%, RE007 growth inh -2.4%, AmpC inh no detg -38.0% and Giardia FBPA inh -27.8%.
Cc1oc(-c2ccccc2F)nc1CS(=O)(=O)CC(=O)N1CCOCC1 was read as Sm TGR inh 44.7µM*, AmpC inh detg inconclusive, RE007 growth inh 1.5%, AmpC inh no detg inconclusive and Giardia FBPA inh -2.8%.
Screening CCC1(c2ccc(Cl)cc2)NC(=S)N(c2ccc(C)cc2)N1 (centres undefined) returned Sm TGR inh -19.1%, AmpC inh detg -6.5%, RE007 growth inh 31.3%, AmpC inh no detg -47.8% and Giardia FBPA inh 12.8%.
Screening O=C(CCCc1nc(-c2ccco2)no1)Nc1ccccc1[N+](=O)[O-] returned Sm TGR inh -0.2% and AmpC inh detg 16.1%.
Screening COc1ccc2cc(C(c3nnnn3Cc3ccccc3)N3CCCCCC3)c(=O)[nH]c2c1 (centres undefined) returned Sm TGR inh 20µM*, AmpC inh detg -3.2%, RE007 growth inh 2.2%, AmpC inh no detg 5.7% and Giardia FBPA inh -6.2%.
`O=C1CSC(=S)N1N=Cc1c[nH]c2ccc(Br)cc12` gave RE007 growth inh -17.9%.
Screening Cc1ccc2c(c1)N/C(=C(\C=C(/Cl)[N+](=O)[O-])[N+](=O)[O-])N2 returned Sm TGR inh 8.91µM*, AmpC inh detg 5.9%, AmpC inh no detg -27.7% and Giardia FBPA inh inconclusive.
`CCC(=O)N1CCC1(C)C(=O)NCc1ccc(SC)cc1` (centres undefined) gave RE007 growth inh 1.2%.
CCOC(=O)C1CCN(C2CC(=O)N(c3cccc(Cl)c3)C2=O)CC1 (centres undefined) was read as Sm TGR inh -48.2%, AmpC inh detg -9.4%, RE007 growth inh 10µM*, AmpC inh no detg -6.0% and Giardia FBPA inh 2.4%.
`CC(C)(C)c1cnnn1-c1ccc(C(=O)CCl)cc1` gave Sm TGR inh 8.91µM*, AmpC inh detg inconclusive, RE007 growth inh 3.1%, AmpC inh no detg -7.4% and Giardia FBPA inh 8.2%.
For Cc1cc(C)n(C(=O)Cn2nc([N+](=O)[O-])cc2C)n1 the results were Sm TGR inh 3.7%, AmpC inh detg inconclusive, RE007 growth inh -6.9%, AmpC inh no detg -0.5% and Giardia FBPA inh 1.2%.
Screening C=CCOc1c(Br)cc(CNc2ccc(NC(=O)CCC)cc2)cc1OCC returned Sm TGR inh -15.0%, AmpC inh detg inconclusive, RE007 growth inh -5.8%, AmpC inh no detg 18.2% and Giardia FBPA inh 1.1%.
For Cc1c(NC(=O)OC(C)C)sc(=S)n1C the results were Sm TGR inh 35.5µM*, AmpC inh detg inconclusive, RE007 growth inh 11.0%, AmpC inh no detg -17.3% and Giardia FBPA inh -0.2%.
`COC(=O)c1ccc(C(C2C(=O)CC(C)(C)CC2=O)C2C(=O)CC(C)(C)CC2=O)cc1` gave Sm TGR inh inconclusive, AmpC inh detg -14.4%, RE007 growth inh -10.1%, AmpC inh no detg -2.7% and Giardia FBPA inh 8.8%.
`COc1cc(-c2noc(C)c2C#CCO)cc(OC)c1OC` gave Sm TGR inh 31.6µM*, AmpC inh detg inconclusive, RE007 growth inh 6.8%, AmpC inh no detg 0.9% and Giardia FBPA inh -4.9%.
CCCCn1c(SCC(=O)c2ccc3c(c2)OCCO3)nnc1-c1ccoc1C was read as Sm TGR inh inconclusive, AmpC inh detg inconclusive, RE007 growth inh 22.4%, AmpC inh no detg 9.3% and Giardia FBPA inh -6.4%.
Screening Cc1ccc(/C=C/C(=O)O)cc1S(=O)(=O)NCc1cccnc1 returned Sm TGR inh 22.4µM*, AmpC inh detg -10.3%, RE007 growth inh 11.5%, AmpC inh no detg -11.0% and Giardia FBPA inh 9.1%.
`CCOC(=O)C1=C(C)NC(=S)NC1c1cc(C)sc1C` (centres undefined) gave Sm TGR inh 20.7%, AmpC inh detg -4.0%, RE007 growth inh -15.3%, AmpC inh no detg -52.3% and Giardia FBPA inh 17.9%.
`CCN(CC)c1ccc(NC(=S)NC(=O)c2cccs2)cc1` gave Sm TGR inh 8.91µM*, AmpC inh detg 2.9%, RE007 growth inh inconclusive, AmpC inh no detg -57.0% and Giardia FBPA inh -7.0%.
For CCCCC1=CC2=CC(=O)C(C)(OC(=O)CC)C(=O)C2=CN1C(CO)CO (centres undefined) the results were Sm TGR inh -29.7%, AmpC inh detg 1.5%, RE007 growth inh 4.1%, AmpC inh no detg 23.3% and Giardia FBPA inh inconclusive.
Screening COc1ccc(-c2nc(CS(=O)CC(=O)NCc3ccc4c(c3)OCO4)c(C)o2)cc1OC (centres undefined) returned Sm TGR inh 39.8µM*, AmpC inh detg -10.6%, RE007 growth inh -4.2%, AmpC inh no detg 74.9% and Giardia FBPA inh 7.9%.
Screening COCCNC(=O)Cn1c(=O)n(-c2ccc(C)c(C)c2)c(=O)c2c3c(sc21)CCCCC3 returned Sm TGR inh 0.5% and AmpC inh detg 19.1%.
Screening CCCC(C)(C)C(=O)N1CCC1(C)C(=O)NS(=O)(=O)c1ccc(Cl)cc1 (centres undefined) returned RE007 growth inh 36.0%.
Screening CC(=O)Nc1ccc(-c2csc(NNC(=O)c3ccc(C)cc3)n2)cc1 returned AmpC inh detg -4.2%, RE007 growth inh 7.7%, AmpC inh no detg -20.5% and Giardia FBPA inh 8.0%.
Screening N#Cc1ccsc1NC(=O)c1ccc2ncsc2c1 returned RE007 growth inh 8.7%.
Screening O=C(NC1CCCC1)C(c1cc2c(cc1[N+](=O)[O-])OCO2)N1CCCC1 (centres undefined) returned Sm TGR inh 23.6%, AmpC inh detg 0.3%, RE007 growth inh 0.6%, AmpC inh no detg -20.9% and Giardia FBPA inh -10.5%.
For Cc1ccc(S(=O)(=O)N2CCOC23CCN(C(=O)c2cc(Cl)ccc2Cl)CC3)cc1 the results were Sm TGR inh -14.4%, AmpC inh detg -5.6%, RE007 growth inh -20.7%, AmpC inh no detg 15.1% and Giardia FBPA inh -4.5%.
